Test results taken from the supplement of paper PMC10849652.
Targets with a hit are over-represented here; the source holds about 8,800 in all. About 0.5% of all pairs of compound and target were hits.

What was measured:
Experiment in all cases: log2 fold change, soluble protein after heating vs DMSO (PISA); higher = thermal stabilisation; K562 lysate, 10 uM; active = over 0.2 and 3.5 SD of the protein, either way, in both replicates (recomputed)
erlotinib = compound: C#Cc1cccc(Nc2ncnc3cc(OCCOC)c(OCCOC)cc23)c1 [erlotinib]
Summary of the method: (§1)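 Following dounce homogenisation of K562 pellets in PBS pH 7.4 with 1 mM MgCl2, crude extract at 1 mg/mL protein was incubated for 30 min with 10 μM compound. Aliquots were then heated for 3 min over 48°C-58°C and pooled, NP-40 was added to 0.5% at 4°C, and soluble protein was recovered as the supernatant at 21,000xg for 90 min. Channel-sum-equalised TMTpro 16plex LC-MS/MS quantified this protein. Each value, from duplicates, is a log-two fold change in thermal stability relative to solvent controls.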

[1] = compound: C/C(=N\NC(=O)C1=CC(=CC=C1)S(=O)(=O)N2CCOCC2)/C3=C(C=CC(=C3)Cl)O
Summary of the method: as §1

[2] = compound: C1=CC(=CC=C1C2=NC3=C(N2)C=C(C=C3)C(=O)N)OC4=CC=C(C=C4)Cl
Summary of the method: as §1

[3] = compound: C1=CC2=C(C=CC(=C2)/C=C\3/C(=O)NC(=NCC4=CC=CS4)S3)N=C1
Summary of the method: as §1

[4] = compound: C1=CC2=NC=CN=C2C=C1/C=C/3\C(=O)NC(=O)S3
Summary of the method: as §1

[5] = compound: C1=CC=C(C=C1)C2=NC(=C(N2)C3=CC=NC=C3)C4=CC(=C(C=C4)Cl)O
Summary of the method: as §1

[6] = compound: C1=CC=C2C(=C1)C3=NNC4=CC=CC(=C43)C2=O
Summary of the method: as §1

[7] = compound: C1CCN(C1)C(=O)NC2=CC=CC(=C2)NC3=NC=C(C(=N3)NCCC4=CN=CN4)Br
Summary of the method: as §1

[8] = compound: C1CN(CCC1(CC2=CC=C(C=C2)Cl)N)C3=NC=NC4=C3C=CN4
Summary of the method: as §1

IRAK-1-4 Inhibitor I = compound: C1COCCN1CCN2C3=CC=CC=C3N=C2NC(=O)C4=CC(=CC=C4)[N+](=O)[O-] [IRAK-1-4 Inhibitor I]
Summary of the method: as §1

ibrutinib = compound: C=CC(=O)N1CCC[C@@H](n2nc(-c3ccc(Oc4ccccc4)cc3)c3c(N)ncnc32)C1 [ibrutinib]
Summary of the method: as §1

[9] = compound: CC(=O)c1cnc2ccc(-c3cc(Cl)c(O)c(Cl)c3)nc2c1N[C@H]1CC[C@H](CN(C)C)CC1
Summary of the method: as §1

ralimetinib = compound: CC(C)(C)Cn1c(N)nc2ccc(-c3[nH]c(C(C)(C)C)nc3-c3ccc(F)cc3)nc21 [ralimetinib]
Summary of the method: as §1

[10] = compound: CC(C)(O)CC(=O)NCCn1ccc2ncnc(Nc3ccc(Oc4cccc(C(F)(F)F)c4)c(Cl)c3)c21
Summary of the method: as §1

[11] = compound: CC(C)C1=C2N=C(C=C(N2N=C1)NCC3=CC=CC=C3)NCCCCCCN
Summary of the method: as §1

[12] = compound: CC1=C(C(CC(=O)N1)C2=CC=C(C=C2)C(F)(F)F)C(=O)NC3=C(C=C4C(=C3)C=NN4)F
Summary of the method: as §1

[13] = compound: CC1=C(C2=C(C=C1)C(=O)C3=CC=CC=C3N2CCCN)C
Summary of the method: as §1

[14] = compound: CC1=C(C=C(C=C1)NC(=O)C2=CC(=CC=C2)C(C)(C)C#N)NC3=CC4=C(C=C3)N=CN(C4=O)C
Summary of the method: as §1

[15] = compound: CC1=C(C=C(C=C1)NC(=O)C2=CC(=CC=C2)N(C)C)NC(=O)C3=CC=C(C=C3)O
Summary of the method: as §1

[16] = compound: CC1=CC=C(C=C1)SC2=C3C=C(SC3=CN=C2)C(=O)N
Summary of the method: as §1

Measured: log2 fold change

HADH isoform 2 (UniProt Q16836)
UniProt Q16836, sequence (Q16836 whole entry, looked up): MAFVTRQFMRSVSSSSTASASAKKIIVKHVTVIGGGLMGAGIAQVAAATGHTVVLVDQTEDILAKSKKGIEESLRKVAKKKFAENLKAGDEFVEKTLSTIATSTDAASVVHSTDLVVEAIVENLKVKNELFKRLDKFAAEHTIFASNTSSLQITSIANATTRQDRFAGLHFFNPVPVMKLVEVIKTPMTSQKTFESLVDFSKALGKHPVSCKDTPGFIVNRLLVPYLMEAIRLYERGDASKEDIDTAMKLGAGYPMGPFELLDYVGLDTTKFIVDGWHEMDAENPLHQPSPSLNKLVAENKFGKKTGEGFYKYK
inactive: erlotinib -0.052 | [1] 0.065 | [2] 0.023 | [3] 0.08 | [4] -0.03 | [5] 0.003 | [6] -0.015 | [7] -0.015 | [8] -0.028 | IRAK-1-4 Inhibitor I 0.008 | ibrutinib -0.004 | [9] 0.02 | ralimetinib -0.023 | [10] -0.011 | [11] -0.036 | [12] 0.013 | [13] -0.045 | [14] -0.039 | [15] 0.028 | [16] 0.004

H2AFY (UniProt O75367)
UniProt O75367, sequence (O75367 whole entry, looked up): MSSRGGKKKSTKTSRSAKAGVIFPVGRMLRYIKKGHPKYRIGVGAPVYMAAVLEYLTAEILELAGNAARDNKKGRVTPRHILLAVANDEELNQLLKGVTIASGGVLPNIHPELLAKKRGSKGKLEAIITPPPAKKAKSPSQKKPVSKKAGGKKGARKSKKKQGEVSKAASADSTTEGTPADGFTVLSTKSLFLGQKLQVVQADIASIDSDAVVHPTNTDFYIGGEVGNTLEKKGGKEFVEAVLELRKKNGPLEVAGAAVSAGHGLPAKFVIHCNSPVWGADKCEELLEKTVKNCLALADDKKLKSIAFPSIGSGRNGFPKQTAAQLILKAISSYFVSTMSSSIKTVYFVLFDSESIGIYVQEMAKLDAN
inactive: erlotinib 0.02 | [1] -0.026 | [2] 0.049 | [3] 0.069 | [4] 0.013 | [5] 0.069 | [6] 0.081 | [7] -0.051 | [8] -0.113 | IRAK-1-4 Inhibitor I 0.02 | ibrutinib 0.051 | [9] -0.056 | ralimetinib -0.025 | [10] -0.043 | [11] 0 | [12] -0.003 | [13] -0.148 | [14] -0.053 | [15] -0.033 | [16] -0.001

ICAM2 (UniProt P13598)
UniProt P13598, sequence (P13598 whole entry, looked up): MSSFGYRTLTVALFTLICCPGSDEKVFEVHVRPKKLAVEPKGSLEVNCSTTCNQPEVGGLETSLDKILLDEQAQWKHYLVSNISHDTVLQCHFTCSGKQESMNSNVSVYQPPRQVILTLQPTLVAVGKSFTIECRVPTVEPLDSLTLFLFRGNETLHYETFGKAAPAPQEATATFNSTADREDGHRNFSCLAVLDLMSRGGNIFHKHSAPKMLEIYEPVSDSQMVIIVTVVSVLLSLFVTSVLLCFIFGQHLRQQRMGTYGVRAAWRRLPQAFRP
inactive: erlotinib 0.004 | [1] -0.022 | [2] 0.023 | [3] -0.029 | [4] -0.01 | [5] -0.011 | [6] 0.021 | [7] 0.032 | [8] 0.005 | IRAK-1-4 Inhibitor I 0.061 | ibrutinib 0.058 | [9] 0.043 | ralimetinib 0.001 | [10] -0.019 | [11] -0.016 | [12] 0.005 | [13] 0.012 | [14] 0.023 | [15] -0.028 | [16] -0.028

INTS3 (UniProt Q68E01)
UniProt Q68E01, sequence (Q68E01 whole entry, looked up): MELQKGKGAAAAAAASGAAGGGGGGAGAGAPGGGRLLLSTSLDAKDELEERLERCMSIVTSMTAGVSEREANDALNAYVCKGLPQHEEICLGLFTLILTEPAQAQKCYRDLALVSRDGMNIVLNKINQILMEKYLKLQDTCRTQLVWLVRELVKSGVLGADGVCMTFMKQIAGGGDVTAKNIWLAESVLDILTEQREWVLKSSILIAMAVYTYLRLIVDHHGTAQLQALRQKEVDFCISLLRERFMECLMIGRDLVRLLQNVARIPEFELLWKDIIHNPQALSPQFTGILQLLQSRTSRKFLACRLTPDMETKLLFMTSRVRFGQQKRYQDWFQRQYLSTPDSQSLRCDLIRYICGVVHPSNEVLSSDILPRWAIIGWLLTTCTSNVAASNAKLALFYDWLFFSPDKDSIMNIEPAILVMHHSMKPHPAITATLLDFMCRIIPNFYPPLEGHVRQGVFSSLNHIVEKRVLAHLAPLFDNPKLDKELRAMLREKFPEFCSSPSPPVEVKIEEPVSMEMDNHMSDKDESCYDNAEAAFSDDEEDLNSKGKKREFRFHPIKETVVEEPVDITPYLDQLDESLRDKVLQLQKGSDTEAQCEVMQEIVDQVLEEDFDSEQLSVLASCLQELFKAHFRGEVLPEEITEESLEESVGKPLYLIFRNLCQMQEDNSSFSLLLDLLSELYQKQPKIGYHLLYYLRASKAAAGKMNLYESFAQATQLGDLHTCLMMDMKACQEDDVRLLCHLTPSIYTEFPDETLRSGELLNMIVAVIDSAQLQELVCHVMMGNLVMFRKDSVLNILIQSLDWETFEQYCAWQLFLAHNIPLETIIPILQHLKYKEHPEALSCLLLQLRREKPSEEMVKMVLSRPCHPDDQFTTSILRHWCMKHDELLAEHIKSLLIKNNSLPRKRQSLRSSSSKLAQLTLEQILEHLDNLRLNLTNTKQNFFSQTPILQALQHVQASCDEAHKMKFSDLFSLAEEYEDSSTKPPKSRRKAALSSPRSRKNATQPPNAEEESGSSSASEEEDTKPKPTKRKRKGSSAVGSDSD
inactive: erlotinib 0.015 | [1] 0.035 | [2] 0.021 | [3] -0.002 | [4] -0.008 | [5] -0.043 | [6] -0.005 | [7] 0.026 | [8] -0.083 | IRAK-1-4 Inhibitor I 0.016 | ibrutinib 0.044 | [9] 0.024 | ralimetinib 0.019 | [10] -0.032 | [11] 0.032 | [12] -0.035 | [13] 0.004 | [14] 0.009 | [15] 0.025 | [16] -0.032

HSD17B12 (UniProt Q53GQ0)
UniProt Q53GQ0, sequence (Q53GQ0 whole entry, looked up): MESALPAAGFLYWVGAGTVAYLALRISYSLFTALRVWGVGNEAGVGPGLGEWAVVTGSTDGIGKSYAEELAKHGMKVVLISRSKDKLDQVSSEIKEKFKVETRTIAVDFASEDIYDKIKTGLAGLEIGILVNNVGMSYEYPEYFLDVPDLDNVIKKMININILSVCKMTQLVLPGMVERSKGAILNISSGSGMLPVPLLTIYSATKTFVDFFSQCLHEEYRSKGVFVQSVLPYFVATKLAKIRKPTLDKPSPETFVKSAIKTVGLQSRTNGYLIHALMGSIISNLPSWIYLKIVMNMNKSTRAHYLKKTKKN
inactive: erlotinib -0.018 | [1] -0.026 | [2] -0.03 | [3] -0.018 | [4] 0.036 | [5] 0.006 | [6] -0.006 | [7] -0.022 | [8] 0.047 | IRAK-1-4 Inhibitor I 0.03 | ibrutinib -0.016 | [9] 0.004 | ralimetinib -0.026 | [10] 0.048 | [11] 0.069 | [12] 0 | [13] 0.024 | [14] -0.036 | [15] 0.049 | [16] 0.003

IMMT (UniProt C9J406)
inactive: erlotinib 0.077 | [1] 0.041 | [2] -0.028 | [3] 0.001 | [4] 0.043 | [5] 0.028 | [6] -0.032 | [7] -0.222 | [8] 0.325 | IRAK-1-4 Inhibitor I -0.016 | ibrutinib 0.119 | [9] 0.046 | ralimetinib 0.126 | [10] -0.14 | [11] -0.096 | [12] 0.099 | [13] -0.03 | [14] -0.002 | [15] 0.012 | [16] -0.015

HNRNPDL (UniProt O14979)
UniProt O14979, sequence (O14979 whole entry, looked up): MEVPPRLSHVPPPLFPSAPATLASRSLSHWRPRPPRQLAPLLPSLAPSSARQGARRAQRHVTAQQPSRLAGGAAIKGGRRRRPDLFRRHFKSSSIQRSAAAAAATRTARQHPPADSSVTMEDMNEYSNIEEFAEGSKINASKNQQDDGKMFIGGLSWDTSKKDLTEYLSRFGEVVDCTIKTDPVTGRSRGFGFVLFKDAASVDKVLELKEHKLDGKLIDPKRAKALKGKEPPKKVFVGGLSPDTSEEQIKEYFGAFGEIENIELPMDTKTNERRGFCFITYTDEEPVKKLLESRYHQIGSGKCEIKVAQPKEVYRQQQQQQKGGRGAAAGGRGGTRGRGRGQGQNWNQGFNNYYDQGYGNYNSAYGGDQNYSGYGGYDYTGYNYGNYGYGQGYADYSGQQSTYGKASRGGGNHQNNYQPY
inactive: erlotinib -0.013 | [1] 0.026 | [2] 0.009 | [3] -0.008 | [4] 0.024 | [5] 0.038 | [6] 0.008 | [7] 0.006 | [8] 0.014 | IRAK-1-4 Inhibitor I -0.008 | ibrutinib 0 | ralimetinib -0.027 | [10] 0.014 | [11] -0.011 | [12] 0.013 | [13] -0.016 | [14] 0.111 | [15] -0.011 | [16] 0
active: [9] -0.692

GTF3C3 (UniProt Q9Y5Q9)
UniProt Q9Y5Q9, sequence (Q9Y5Q9 whole entry, looked up): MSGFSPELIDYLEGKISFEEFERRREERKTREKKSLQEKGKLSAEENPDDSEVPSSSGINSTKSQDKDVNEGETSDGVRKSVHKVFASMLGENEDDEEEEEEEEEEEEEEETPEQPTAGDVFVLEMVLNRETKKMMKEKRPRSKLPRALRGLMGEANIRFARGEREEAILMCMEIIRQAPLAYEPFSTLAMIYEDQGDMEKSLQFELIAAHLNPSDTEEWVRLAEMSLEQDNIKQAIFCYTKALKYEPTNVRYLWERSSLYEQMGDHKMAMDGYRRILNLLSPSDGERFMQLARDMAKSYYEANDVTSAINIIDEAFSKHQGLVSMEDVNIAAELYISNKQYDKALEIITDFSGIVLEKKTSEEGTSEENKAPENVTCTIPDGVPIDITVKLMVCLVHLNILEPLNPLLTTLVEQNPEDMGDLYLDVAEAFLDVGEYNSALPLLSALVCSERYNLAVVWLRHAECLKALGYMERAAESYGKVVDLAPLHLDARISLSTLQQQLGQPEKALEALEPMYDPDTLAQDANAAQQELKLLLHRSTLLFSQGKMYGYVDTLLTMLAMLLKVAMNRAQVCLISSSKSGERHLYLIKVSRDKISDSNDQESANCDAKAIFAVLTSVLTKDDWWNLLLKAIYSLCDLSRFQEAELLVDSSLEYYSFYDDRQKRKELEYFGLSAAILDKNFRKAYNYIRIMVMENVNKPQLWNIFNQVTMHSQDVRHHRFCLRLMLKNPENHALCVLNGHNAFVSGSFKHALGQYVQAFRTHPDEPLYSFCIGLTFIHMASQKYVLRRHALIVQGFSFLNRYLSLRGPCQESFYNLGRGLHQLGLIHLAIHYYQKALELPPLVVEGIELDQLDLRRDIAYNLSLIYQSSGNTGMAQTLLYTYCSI
inactive: erlotinib 0.016 | [1] 0.013 | [2] -0.013 | [3] 0.025 | [4] 0 | [5] -0.005 | [6] -0.065 | [7] 0 | [8] 0.031 | IRAK-1-4 Inhibitor I -0.001 | ibrutinib 0.033 | [9] -0.001 | ralimetinib 0.027 | [10] -0.005 | [11] 0.02 | [12] -0.003 | [13] -0.112 | [14] 0.014 | [15] 0.047 | [16] -0.007
